# Results: PubChem BioAssay AID624058 (Broad Institute, 2012)
# Results filed as inconclusive are left out. Activity calls are given as the source filed them. How the calls were made is not given here.
# Assay: EDDHA-treated Pseudomonas aeruginosa growth inhibition – OD600, ATCC 15692, cherry-pick, set 2, dose response (AID 624058)
# Settings: P. aeruginosa ATCC 15692 with EDDHA, OD600, 24-30 h; series mostly up to 50 µM
row,SMILES,outcome
1,CCOC(=O)c1ccc(-c2ccc(CO)o2)cc1,inactive
2,O=[N+]([O-])c1ccc(N2CCCC2)nc1,inactive
3,O=C1C2C(C(=O)N1Cc1ccco1)C1C=CC2C12CC2 (centres undefined),inactive
4,Cc1ccc(S(=O)c2ccc(C)cc2)cc1,inactive
5,COc1ccccc1C(C#N)c1cccc(Cl)n1 (centres undefined),inactive
6,N#C/C(=C/c1ccco1)c1nc2ccccc2s1,inactive
7,CCOC(=O)/C=C(\C)Sc1cc(=O)oc2ccccc12,inactive
8,O=[N+]([O-])c1ccc(N2CCCCC2)nc1,inactive
9,CCOC(=O)N1CCN(c2ccc(Cl)cc2)CC1,inactive
10,CCCNS(=O)(=O)c1ccc(OC)c(Cl)c1Cl,inactive
11,Cn1cccc1C(C#N)c1cccc(F)c1C#N (centres undefined),inactive
12,CCOc1ccc(-n2cccc2C=O)cc1,inactive
13,N#Cc1cc(-c2ccccc2)cnc1Cl,inactive
14,O=CN(c1ccccc1)c1ccc2ccccc2c1,inactive
